Assay results: PubChem BioAssay (Tox21)
Records with an inconclusive call do not appear. The source holds several records for some structures; these can differ, active in one and inactive in another. The source made the active and inactive calls. Unless noted, calls follow the shape of the dose curve; as a rule, active = well fitted curve in the direction sought with a large enough effect in the repeat runs; inconclusive = weak or mixed curves; inactive = no such curve, though single readings can be large; an effect the other way counts as inactive or inconclusive.

Experiments:
[1] = target: Retinoic acid receptor RXR-alpha (Homo sapiens) (UniProt P19793); experiment: qHTS assay to identify small molecule agonists of the RXR signaling pathway (AID 1159527; calls by dose curve; also: nearly all actives have a fitted effect of over 35% in size; also: potency is read from the fitted curve at half-maximal effect)
In short: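 Agonist mode; 9-cis retinoic acid positive control. HEK 293T UAS-bla reporter cells, 2% charcoal-stripped FBS, 16 hr compound exposure at 37 C/5% CO2. LiveBLAzer B/G FRET substrate 2 hr RT; ex 405, em 460/530 nm.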

[2] = qHTS assay to identify small molecule agonists of the RXR signaling pathway - cell viability counter screen (AID 1159529); also: series mostly up to about 77 µM; nearly all actives have a fitted effect of over 50% in size
In short: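 Luminescence from CellTiter-Glo (30 min, RT) measured viability in the same wells as the beta-lactamase reporter readout. Cells: GeneBLAzer RXR-alpha HEK 293T, 2% charcoal-stripped FBS. Compound exposure 16 hr, 37 C.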

[3] = qHTS assay to identify small molecule antagonists of the retinoid acid receptor (RAR) signaling pathway - cell viability counter screen (AID 1159551); also: nearly all actives have a fitted effect of over 35% in size
In short: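 In this counter screen, the RARE-luciferase line C3RL4 was exposed for 6 h at 37 C and 5% CO2 to compounds with retinol at 1 uM final. Cellular ATP, read by luminescence, served as the viability measure.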

[4] = qHTS assay to identify small molecule antagonists of the retinoic acid receptor (RAR) signaling pathway (AID 1159552; also: nearly all actives have a fitted effect of over 50% in size)
In short: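 Luminescence from a RARE luciferase reporter in C3RL4 cells served as read-out. Cells received compounds together with 1 uM final retinol and incubated 6 hr at 37 C before detection reagent was added for 30 min at room temperature.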

[5] = qHTS assay to identify small molecule agonists of the retinoic acid receptor (RAR) signaling pathway (AID 1159553)
In short: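 In this cell-based screen, 1,000 C3RL4 cells per well were cultured overnight, dosed with test chemicals in DMSO for 6 hr, and assessed for RARE luciferase luminescence.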

[6] = qHTS assay to identify small molecule antagonists of the estrogen related receptor (ERR) signaling pathway from Tox21 library - cell viability counter screen (AID 1224834); also: nearly all actives have a fitted effect of over 30% in size
In short: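 Counter screen run in ERR cells (2,000 cells/well): cells pre-incubated 6 h, then treated with compounds for 17.5 h at 37 C. Fluorescence was read 30 min after CellTiter-Fluor addition.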

[7] = target: Luciferin 4-monooxygenase (Photinus pyralis) (UniProt P08659); experiment: qHTS assay to identify small molecule inhibitors of firefly luciferase (AID 1224835); also: series mostly up to about 120 µM; nearly all actives have a fitted effect of over 25% in size
In short: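 Quantitative HTS format; KM concentrations of both substrates. Purified P. pyralis FLuc activity quantified from luminescence images.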

[8] = qHTS assay to identify small molecule agonists of the constitutive androstane receptor (CAR) signaling pathway - cell viability counter screen (AID 1224836); also: series mostly up to about 92 µM; nearly all actives have a fitted effect of over 45% in size
In short: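 Viability read-out: CellTiter-Fluor fluorescence after 23 h compound exposure at 37 C/5% CO2 in double-stable HepG2-CYP2B6-hCAR cells, with PK11195 present at 0.75 uM final; compounds tested in 15-point titration.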

[9] = qHTS assay to identify small molecule antagonists of the constitutive androstane receptor (CAR) signaling pathway - cell viability counter screen (AID 1224837); also: series mostly up to about 92 µM; nearly all actives have a fitted effect of over 45% in size
In short: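 CITCO at 50 nM final was added alongside compounds (15 concentrations) to double-stable hCAR/CYP2B6-2.2kb HepG2 cells. Following 23 hr at 37 C, cell viability was quantified by CellTiter-Fluor fluorescence intensity.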

[10] = qHTS assay to identify small molecule antagonists of the estrogen related receptor signaling pathway with the pleiotropic PPARgamma coactivator (PGC) from Tox21 10K library - cell viability counter screen (AID 1224840; active = well fitted cell-killing curve with a large enough effect in the repeat runs, not every such curve was filed as active; also: nearly all actives have a fitted effect of over 40% in size)
In short: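 Readout: fluorescence intensity from CellTiter-Fluor after 30 min at 37 C/5% CO2. Preceded by 17.5 h treatment of PGC/ERR cells with DMSO-dissolved compounds, added 6 h post-seeding.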

[11] = qHTS assay to identify small molecule antagonists of the estrogen related receptor signaling pathway with the pleiotropic PPARgamma coactivator (PGC) from Tox21 10K library (AID 1224841; call rule not given here; also: series mostly up to about 92 µM; actives are mostly falling curves and most rising ones were filed inactive; nearly all actives have a fitted effect of over 50% in size)
In short: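 One-Glo luminescence, measured after half an hour at room temperature, quantified reporter output of PGC/ERR cells. These had been plated at 2,000 per well, incubated 6 h, dosed with compounds in DMSO, then kept 18 h at 37 C.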

[12] = target: Nuclear receptor subfamily 1 group I member 3 (Homo sapiens) (UniProt Q14994); experiment: qHTS assay to identify small molecule agonists of the constitutive androstane receptor (CAR) signaling pathway (AID 1224839); also: series mostly up to about 92 µM; nearly all actives have a fitted effect of over 15% in size
In short: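 Luminescence read-out (ONE-Glo, 30 min, room temperature) from double-stable HepG2-CYP2B6-hCAR cells exposed 24 h to 15-point compound series in presence of 0.75 uM PK11195 final.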

[13] = target: Nuclear receptor subfamily 1 group I member 3 (Homo sapiens) (UniProt Q14994); experiment: qHTS assay to identify small molecule antagonists of the constitutive androstane receptor (CAR) signaling pathway (AID 1224838); also: nearly all actives have a fitted effect of over 40% in size
In short: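 Inhibition of CITCO-driven (50 nM final) CYP2B6 reporter expression is measured in HepG2 cells stably carrying hCAR. Fifteen compound concentrations are applied for 24 h at 37 C, followed by luciferase luminescence.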

Measured: Potency

Sequence of Luciferin 4-monooxygenase (Photinus pyralis) (P08659 whole entry, looked up): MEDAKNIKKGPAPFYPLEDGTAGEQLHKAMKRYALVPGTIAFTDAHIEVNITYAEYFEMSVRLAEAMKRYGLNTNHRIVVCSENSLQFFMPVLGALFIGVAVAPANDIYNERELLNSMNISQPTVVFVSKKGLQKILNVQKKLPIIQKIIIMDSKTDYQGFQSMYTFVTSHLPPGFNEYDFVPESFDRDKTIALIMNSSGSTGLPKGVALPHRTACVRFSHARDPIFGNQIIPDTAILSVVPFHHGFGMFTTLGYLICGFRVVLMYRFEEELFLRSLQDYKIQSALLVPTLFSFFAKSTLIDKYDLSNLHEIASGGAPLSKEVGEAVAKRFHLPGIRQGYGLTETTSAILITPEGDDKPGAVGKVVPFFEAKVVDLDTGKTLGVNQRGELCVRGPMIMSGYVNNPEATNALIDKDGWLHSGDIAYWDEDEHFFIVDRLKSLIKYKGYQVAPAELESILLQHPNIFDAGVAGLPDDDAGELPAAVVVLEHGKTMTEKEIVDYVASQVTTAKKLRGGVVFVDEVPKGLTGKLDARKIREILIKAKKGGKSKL
Sequence of Retinoic acid receptor RXR-alpha (Homo sapiens) (P19793 whole entry, looked up): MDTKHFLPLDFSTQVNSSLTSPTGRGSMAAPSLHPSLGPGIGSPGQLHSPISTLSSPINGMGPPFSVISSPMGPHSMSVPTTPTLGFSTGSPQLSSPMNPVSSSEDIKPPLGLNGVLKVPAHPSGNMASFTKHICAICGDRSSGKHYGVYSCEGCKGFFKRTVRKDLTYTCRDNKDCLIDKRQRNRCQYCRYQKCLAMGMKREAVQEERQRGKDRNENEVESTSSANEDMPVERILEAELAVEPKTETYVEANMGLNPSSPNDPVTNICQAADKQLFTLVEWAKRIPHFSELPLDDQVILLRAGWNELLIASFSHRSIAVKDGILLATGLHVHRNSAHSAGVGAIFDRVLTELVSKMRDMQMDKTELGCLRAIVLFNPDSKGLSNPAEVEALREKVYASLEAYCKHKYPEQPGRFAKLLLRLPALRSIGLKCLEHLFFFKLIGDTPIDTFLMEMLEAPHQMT
Sequence of Nuclear receptor subfamily 1 group I member 3 (Homo sapiens) (Q14994 whole entry, looked up): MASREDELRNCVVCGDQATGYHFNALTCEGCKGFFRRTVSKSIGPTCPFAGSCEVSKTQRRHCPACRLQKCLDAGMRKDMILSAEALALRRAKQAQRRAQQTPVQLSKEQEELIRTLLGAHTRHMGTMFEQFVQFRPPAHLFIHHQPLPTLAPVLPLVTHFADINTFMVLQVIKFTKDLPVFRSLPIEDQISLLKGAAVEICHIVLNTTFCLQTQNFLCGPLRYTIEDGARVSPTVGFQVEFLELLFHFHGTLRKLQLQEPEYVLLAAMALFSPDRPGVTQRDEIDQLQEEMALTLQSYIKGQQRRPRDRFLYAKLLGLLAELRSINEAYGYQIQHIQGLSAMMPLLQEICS

CC1(C)O[C@@H]2C[C@H]3[C@@H]4C[C@H](F)C5=CC(=O)CC[C@]5(C)[C@H]4[C@@H](O)C[C@]3(C)[C@]2(C(=O)CO)O1
not listed: [12] | [13]
inactive: all other assays above

O=[N+]([O-])C(CO)(CO)CO
not listed: [12] | [13]
inactive: all other assays above

O=[N+]([O-])c1cccc(Cl)c1
not listed: [12] | [13]
inactive: all other assays above

CC1=CC[C@H]2C[C@@H]1C2(C)C
not listed: [8] | [11] | [12] | [13]
inactive: all other assays above

O=C1O[C@H](CO)[C@@H](O)[C@H](O)[C@H]1O
not listed: [8] | [13]
inactive: all other assays above

OC[C@@H](O)[C@H](O)[C@H](O)[C@@H](O)CO
not listed: [10] | [12] | [13]
inactive: all other assays above

C[C@@H](O)[C@H]1C(=O)N2C(C(=O)O)=C(S[C@@H]3CN[C@H](C(=O)N(C)C)C3)[C@H](C)[C@H]12
not listed: [8] | [13]
inactive: all other assays above

CCCCNC(N)=O
not listed: [8] | [13]
inactive: all other assays above

CCCCC(CC)COC(C)=O (centres undefined)
not listed: [8] | [10]
inactive: all other assays above

CC(C)Cc1ccccc1
not listed: [8] | [11] | [12] | [13]
inactive: all other assays above

CCc1ccccc1O
5.47 µM (active) and inactive: [1]
not listed: [8] | [10] | [11] | [13]
inactive: all other assays above
